# Bioassay records as filed in PubChem BioAssay.
# Most compounds without a hit are left out; they make up all but 4.7% or so of the library.
# SDO1 yeast rescue = sdo1-depleted yeast growth rescue. S. cerevisiae sdo1-depleted JHY4D growth rescue, OD600 30 h; stronger effect = higher value; pdr5 snq2 efflux-pump mutant strain. z-score at 10 µM. hit rate 0.21% among 140,000. AID 817;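 active = z-score above 3 at both the 24 hr and the 30 hr optical density reads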;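 also: z-score against mean and SD of all compound wells on the same plate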
# hDAT+cocaine = human DAT dopamine uptake with cocaine, either direction; AID 449768; Q01959; LLC-PK1 hDAT cells, [14C]-dopamine uptake with cocaine IC80; actives deviate in either direction; hit rate 1.3% among 110,000; B-score at 10 µM;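 active = Z score or B-score, a plate-position-corrected score, falls beyond the plate's 99.7% confidence bounds, in either direction; inactive = both scores lie inside the 99.7% bounds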;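 also: scored against the spread of the other compound wells on the same plate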
# Target sequence (Q01959 whole entry, looked up): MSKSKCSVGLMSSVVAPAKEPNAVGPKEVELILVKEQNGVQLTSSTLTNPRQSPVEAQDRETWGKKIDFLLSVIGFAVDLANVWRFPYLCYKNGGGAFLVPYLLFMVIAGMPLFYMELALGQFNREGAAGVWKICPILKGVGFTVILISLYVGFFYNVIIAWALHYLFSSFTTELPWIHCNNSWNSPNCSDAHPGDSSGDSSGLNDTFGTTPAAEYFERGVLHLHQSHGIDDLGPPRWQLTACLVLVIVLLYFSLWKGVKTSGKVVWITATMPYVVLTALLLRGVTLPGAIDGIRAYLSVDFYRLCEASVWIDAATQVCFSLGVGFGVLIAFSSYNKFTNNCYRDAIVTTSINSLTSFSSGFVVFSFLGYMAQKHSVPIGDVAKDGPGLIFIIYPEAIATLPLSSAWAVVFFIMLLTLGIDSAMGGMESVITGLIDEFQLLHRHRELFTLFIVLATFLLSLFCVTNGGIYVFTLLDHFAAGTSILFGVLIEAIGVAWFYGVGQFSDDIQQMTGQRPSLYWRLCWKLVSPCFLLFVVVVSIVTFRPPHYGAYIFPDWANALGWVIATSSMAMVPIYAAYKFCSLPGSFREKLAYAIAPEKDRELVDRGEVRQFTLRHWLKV
# Cav3 T inh = blocks human Cav3.2 T-type calcium channel; O95180; Cav3.2-expressing cells, Fluo-4 calcium fluorescence FDSS; stronger effect = lower value; B-score at 10 µM; hit rate 4% among 100,000; AID 449739;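 active = single-dose well whose peak fluorescence ratio is a statistical outlier from its plate by either plate-standardised score or position-corrected B-score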
# Plk1 PBD FP = inhibitors of human Plk1 polo box domain binding | Plk1 PBD phosphopeptide binding, fluorescence polarization | P53350 | inhibition, %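 (tested at about 20 µM)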 | hit rate 0.13% among 97,000; in the data active = inhibition above about 34%, passing the limit was not always enough
# PLK1 inh = blocks human PLK1 kinase activity; P53350; recombinant PLK1 kinase, TR-FRET peptide phosphorylation; inhibition, % at 10 µM; hit rate 0.53% among 97,000; AID 619;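 active = inhibition of 50% or more in the single-concentration screen; inactive = inhibition below 50%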;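 also: 0% = DMSO max control and 100% = H-89 dihydrochloride min control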
# PTK2B oligo ant = antagonists of human Pyk2 oligomerization; AID 1347419; hit rate 0.83% among 99,000; Q293 cells, Pyk2 FERM NanoBiT luminescence; stronger effect = lower value; z-score (the deposit names both 25 µM and 10 µM);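 active = Z-score of -3 or lower, scaled per plate to the spread of control and sample wells; inactive = z-score above -3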;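 also: negative z-score means lost luminescence so less FERM oligomerization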
# * = called active by the depositor; nt = not tested or not shown.
SMILES,SDO1 yeast rescue,hDAT+cocaine,Cav3 T inh,Plk1 PBD FP,PLK1 inh,PTK2B oligo ant
O=C(O)CCOc1ccc2c(c1)OCCO2,0.57,-7.65*,0.149,6.0,-14.3,2.38
CCCCC(c1nnnn1CC1CCCO1)N1CCN(c2cccc(C)c2C)CC1 (stereo not given),-1.17,-0.00564,-5.85*,-23.6,-17.4,-2.4
O=S(=O)(Nc1nc2ccccc2[nH]1)c1ccc(Cl)cc1,-0.81,-0.439,-0.934,11.8,60.9*,0.79
Cc1noc(C)c1CSc1nc2ccccc2nc1NS(=O)(=O)c1ccc(Cl)cc1,-2.01,-0.889,-8.08*,2.6,-23.2,-0.92
CN1C(=O)c2ccc(NC(=S)NC(=O)C(C)(C)C)cc2C1=O,0.64,nt,nt,nt,nt,nt
Cc1onc(-c2ccccc2Cl)c1C(=O)OCC(=O)N1CCCc2ccccc21,-1.48,1.73,-7.4*,nt,nt,-1.72
Cc1ccc(C(=O)N2CCN3C(=O)c4ccccc4C23c2ccc(Cl)cc2)cc1 (stereo not given),-1.32,-0.179,-4.96*,-6.2,0.8,-1.37
CCC(C)[C@H](NC(=O)N1CCN(c2cccc(C(F)(F)F)c2)CC1)C(=O)OC (stereo not given in full),0.41,3.23*,0.0258,-9.7,2.2,0.48
COc1ccc(-c2nnc(SCC(=O)NC3CCCc4ccccc43)n2N)cc1 (stereo not given),0.61,nt,nt,nt,nt,nt
O=S(=O)(NCCOCC(F)(F)C(F)F)c1ccc2oc3ccccc3c2c1,-0.79,0.195,-4.59*,-24.3,-4.0,-1.56
S=C(Nc1ccc(Cl)cc1Cl)Nc1ccccc1Oc1ccccc1,-1.31,-0.194,-2.77,-11.3,-10.9,0
CSc1nc(SCC(N)=O)c2c3c(sc2n1)CN(C)CC3,0.73,0.421,4.12*,10.0,16.6,2.49
COc1ccc(-n2c(Cc3cccs3)nnc2SCC(=O)Nc2ccc3c(c2)OCCO3)cc1,-0.58,1.47,-6.78*,13.3,-5.9,-2.02
C#CCSc1nnc(-c2c[nH]c3ccccc23)n1C,-0.2,-0.0448,0.914,nt,nt,nt
CC(C)CC(C(=O)NCC1CCCO1)N(C(=O)Cn1nnc(-c2ccc(F)cc2)n1)c1ccccc1F (stereo not given),0.65,2.62,-3.36*,26.0,-11.2,-0.69
CCOc1cccc(NC(=O)C2CC(=O)N(C)C(=Nc3ccccc3)S2)c1 (stereo not given),-0.05,0.246,-4.48*,-17.0,-4.2,-1.36
CCOC(=O)Cn1c(S(=O)(=O)Cc2ccccc2Cl)nc(-c2ccccc2)c1-c1ccccc1,-0.67,0.272,-7.31*,-24.0,-3.1,-2.21
CC(C)(O)C#Cc1ccc(C(=O)NCc2ccccc2F)cc1,-0.21,nt,nt,nt,nt,nt
Oc1ccc(Nc2nc(NCC3CCCO3)c3ccccc3n2)cc1 (stereo not given),-0.6,0.994,-0.651,-4.9,-10.0,-0.79
O=C(O)c1nc2ccccc2nc1C(=O)O,0.79,-0.0853,1.08,-16.2,-4.4,0.46
CCOC(=O)C(C)Sc1nnc(-c2c[nH]c3ccccc23)n1C (stereo not given),0.58,-0.352,-0.351,-12.3,-5.8,nt
COCCn1nnnc1C(c1ccc(OC)cc1)N1CCC(C)CC1 (stereo not given),-0.87,-1.01,-0.0507,nt,nt,3.91
CN(c1ccccc1)S(=O)(=O)c1ccc(C(=O)Nc2nnc(-c3ccc(F)cc3)o2)cc1,-1.57,-0.208,-7.52*,28.9,-7.1,nt
COC(=O)C[N+](C)(C)CC#Cc1ccccc1,0.55,nt,nt,nt,nt,nt
O=C(CSc1nc(-c2ccccc2)c(-c2ccccc2)[nH]1)N1CCN(S(=O)(=O)c2ccccc2)CC1,-0.4,0.25,-6*,1.9,-11.3,-1.31
SMILES,SDO1 yeast rescue,hDAT+cocaine,Cav3 T inh,Plk1 PBD FP,PLK1 inh,PTK2B oligo ant
Cc1ccc(-c2nc(NC(=O)CSc3nnc4scc(-c5ccccc5)n34)ns2)cc1,nt,2.55*,-0.705,nt,nt,nt
O=C(Cn1c(=O)oc2cc(S(=O)(=O)N3CCCC3)ccc21)N1CCc2ccccc2C1,-0.68,-0.0717,-5.67*,-7.8,2.6,nt
COc1ccc(-n2c(SCC(=O)Nc3sc4c(c3C#N)CCCC4)nnc2-c2ccccc2OC)cc1,-0.24,3.04,-6.31*,4.6,-6.7,-2.36
CCCC(=O)NC(c1ccccc1Cl)c1c(O)ccc2ccccc12 (stereo not given),-0.04,nt,nt,nt,nt,nt
O=C(O/N=C1/CCSc2ccccc21)c1ccccc1,-0.93,0.663,0.156,-10.3,-8.6,0.24
CCOC(=O)CSc1nc(N)c(C#N)c(-c2ccc(OCC)cc2)c1C#N,-1.61,1.2,-0.219,-21.0,-55.2,0.64
N#Cc1c(NC(=O)c2ccccc2)sc2c1CCC2,-0.4,-1.08,0.858,21.0,-10.9,0.29
CCOC(=O)N1CCN(C(=O)c2oc3ccc(S(=O)(=O)N4CCOCC4)cc3c2C)CC1,0.36,1.72,0.855,nt,nt,0.17
Cc1cccc(NC(=S)NN(Cc2ccccc2)c2ccccc2)c1C,-1.05,0.481,-4.85*,-8.6,-4.1,-0.54
N=C1C(c2nc3ccccc3[nH]2)=C(O)CN1NC(=O)COc1cccc(F)c1,1.3,nt,nt,nt,nt,nt
COC(=O)[C@@H](NC(=O)N1CCN(c2cccc(C(F)(F)F)c2)CC1)C(C)C,-0.74,-0.0247,-2.68,-30.6,2.4,1
C#CCn1c(S(=O)(=O)Cc2ccccc2Cl)nc(-c2ccccc2)c1-c1ccccc1,-1.43,-0.363,-7.21*,20.7,-1.9,-3.53*
O=C1N(CC(=O)N2CCc3ccccc32)CCN1Cc1ccccc1Cl,-0.51,-0.968,-3.53*,-4.1,-7.8,0.13
COc1ccccc1Nc1nnc(SCC(=O)NC(=O)Nc2ccc3c(c2)OCCO3)s1,-0.71,nt,nt,nt,nt,nt
CCOc1cccc(NC(=O)C2CC(=O)N(C)C(=Nc3cccc(F)c3)S2)c1 (stereo not given),0.55,0.974,-4.74*,-5.4,-7.2,-2.39
CCc1nc(C)cn1S(=O)(=O)c1cc(C)c(OC)cc1C,-0.41,-1.62,-3.84*,-10.4,-13.4,nt
O=C(NC1CCCCC1)C(c1ccc2ncccc2c1)N(Cc1ccccc1)C(=O)c1ccc2c(c1)OCCO2 (stereo not given),0.9,1.09,-0.97,-14.7,-3.0,-1.9
Nc1cc(-c2ccc(Cl)cc2)nn1S(=O)(=O)c1cccc2nsnc12,-2.47,0.986,-6.4*,7.3,-14.4,nt
C/C(=N/NS(=O)(=O)c1ccc(Cl)cc1)c1cccc(NC(=O)c2ccc(Cl)cc2Cl)c1,-1,nt,nt,3.1,-2.9,1.49
CCOC(=O)CSc1nnc2n(Cc3ccccc3)c(=O)c3c4c(sc3n12)CCC4,-1.23,-1.48*,0.657,22.6,-2.9,0.53
NC(=O)CC(NC(=O)c1ccccc1)c1ccc(NCCc2ccc(Cl)cc2)c([N+](=O)[O-])c1 (stereo not given),nt,1.17,0.00158,nt,nt,nt
COc1ccc(N2CCN(C(=O)CCNS(=O)(=O)c3cccs3)CC2)cc1,0.42,11.1*,0.391,-4.5,-9.9,0.02
O=S(=O)(c1ccc2ccccc2c1)N(CC(O)COCc1ccco1)c1ccccc1 (stereo not given),-0.98,0.307,-5.13*,14.7,-11.2,0.41
O=C(CSc1n[nH]c(-c2cc(Cl)ccc2Cl)n1)NCCN1C(=O)CSC1=O,0.84,nt,nt,nt,nt,nt
CCOc1cc(C(=O)N/N=C\c2cn(CC)nc2C)cc(OCC)c1OCC,0.22,nt,nt,nt,nt,nt
O=C(NC1CCCCC1)C(c1ccc2ncccc2c1)N(Cc1ccc2c(c1)OCO2)C(=O)c1cccs1 (stereo not given),-0.57,1.45,-2.13,-26.4,-3.8,-3.62*
CC1=CCC(/C=N\Nc2nnc3c(n2)[nH]c2ccccc23)CC1 (stereo not given),0.65,nt,nt,nt,nt,nt
Cc1nn(C(C)C(=O)Nc2sc3c(c2C#N)CCCC3)c(C)c1[N+](=O)[O-] (stereo not given),-0.78,1.29,-3.28*,-15.6,-7.4,-1.18
CCC(=O)Nc1cccc(NC(=O)CSc2nnc(-c3ccc(NS(C)(=O)=O)cc3)n2CC)c1,-0.08,-0.227,0.648,-21.9,-11.9,0.47
